# In PubChem BioAssay (NCATS):
# Values without a mark were called inactive. Records with an inconclusive call do not appear. Active and inactive are the calls of the source. Calls come from the whole dose curve; as a rule, active = well fitted curve in the direction sought with a large enough effect; inconclusive = small, poorly fitted or top-dose-only effect, or another doubt; inactive = no such curve, though single readings can be large; an effect the other way counts as inactive or inconclusive.
# Experiment: qHTS assay for measurement of the activity of small molecule inhibitors on Zika virus induced Caspase-3 activity in human iPSC derived neural progenitor cells (hNPCs) (AID 1224857); note: % of control where 0% means no effect; nearly all actives have a fitted effect of over 65% in size
# Settings: hNPCs ZIKV-induced caspase-3/7, Caspase-Glo luminescence, 6 h; series mostly up to 45.7 µM; activity change, negative = inhibition: at the top concentration
# Summary of the method: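 Quantitative HTS format: human iPSC neural progenitors, 1 h compound pretreatment, ZIKV 2 FFU/cell for 6 h at 37 C. Percent inhibition derived from luminescent caspase-3/7 signal between uninfected and infected controls.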
Compound,"activity change, negative = inhibition",outcome
CC(=O)OCC1=C(C(=O)O)N2C(=O)[C@@H](N)[C@H]2SC1,-6.85% [at 20.5 µM],
C#C[C@]1(O)CC[C@H]2[C@@H]3CCC4=CC(=O)CC[C@]4(C)[C@H]3CC[C@@]21C,7.13%,
C=CCN1C[C@H](C)N([C@H](c2ccc(C(=O)N(CC)CC)cc2)c2cccc(OC)c2)C[C@H]1C,-7.52%,
CCCCCCC(=O)CCCCCC/C=C/C[C@@H](O)[C@H](O)[C@@](N)(CO)C(=O)O,-5.48% [at 20.5 µM],
Nc1ccccc1C(=O)O,2.18%,
Clc1cccc(SC2CCNCC2)n1,3.87%,
Nc1ccc([As](=O)(O)O)cc1,-1.57%,
CCCCCCCCCC(=O)O[C@H]1CC[C@H]2[C@@H]3CCC4=CC(=O)CC[C@@H]4[C@H]3CC[C@]12C,-6.37%,
NC(=O)c1cc([N+](=O)[O-])cc([N+](=O)[O-])c1,-10.3%,
CNC(C)(C)Cc1ccccc1,2.42%,
CC(C)NC(C)C,-0.945%,
COc1c2c(cc3c1OCO3)CCN(C)C2,-0.546%,
O=C1c2ccccc2C(=O)c2ccccc21,10.6% [at 20.5 µM],
COc1ccc2c(c1OC)C(=O)O[C@H]2[C@@H]1c2cc3c(cc2CCN1C)OCO3,,inactive
O=c1[nH]oc2c1CCNC2,,inactive
[N-]=[N+]=CC(=O)OC[C@H](N)C(=O)O,1.22%,
CC(C)(C)NCC(O)c1cc(Cl)c(N)c(C(F)(F)F)c1 (centres undefined),14%,
NCCc1ccc(O)cc1,,inactive
CCOC(=O)CC(SP(=S)(OC)OC)C(=O)OCC (centres undefined),-0.121%,
O=c1oc2ccccc2c(O)c1Cc1c(O)c2ccccc2oc1=O,8.83%,

# Experiment: qHTS assay for measurement of the activity of small molecule inhibitors on Zika virus induced Caspase-3 activity in human astrocytoma cells (AID 1224859);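 note: plate controls were ZIKV-infected untreated cells for no effect and uninfected cells for full effect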
# Settings: SNB-19 ZIKV-induced caspase-3/7, luminescence, 6 h; series mostly up to 45.7 µM; activity change, negative = inhibition: at the top concentration
# Summary of the method: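 Readout is luminescence from Caspase-Glo 3/7 added after a 6 h ZIKV infection (2 FFU/cell) of compound-pretreated (1 h) SNB-19 cells; data expressed as % inhibition versus uninfected and infected wells.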
Compound,"activity change, negative = inhibition",outcome
CC(Cc1ccccc1)NCCn1cnc2c1c(=O)n(C)c(=O)n2C (centres undefined),-1.65% [at 92.8 µM],
CC(=O)OCC1=C(C(=O)O)N2C(=O)[C@@H](N)[C@H]2SC1,-3.1% [at 20.5 µM],
C#C[C@]1(O)CC[C@H]2[C@@H]3CCC4=CC(=O)CC[C@]4(C)[C@H]3CC[C@@]21C,-21.9%,
C=CCN1C[C@H](C)N([C@H](c2ccc(C(=O)N(CC)CC)cc2)c2cccc(OC)c2)C[C@H]1C,-5.02%,
CC(Cc1ccccc1)N(C)Cc1ccco1 (centres undefined),1.4%,
CCCCCCC(=O)CCCCCC/C=C/C[C@@H](O)[C@H](O)[C@@](N)(CO)C(=O)O,1.18% [at 20.5 µM],
Nc1ccccc1C(=O)O,-1.23%,
Clc1cccc(SC2CCNCC2)n1,17.3%,
Nc1ccc([As](=O)(O)O)cc1,5.5%,
C[C@]12CCC(=O)C=C1CC[C@@H]1[C@@H]2CC[C@@]2(C)[C@H]1CC[C@]2(C)O,-7.27%,
CCC(C)C(C)(COC(N)=O)COC(N)=O (centres undefined),-6.27%,
COc1cc(CC(C)N)cc(OC)c1OC (centres undefined),4.92% [at 92.8 µM],
CCCCCCCCCC(=O)O[C@H]1CC[C@H]2[C@@H]3CCC4=CC(=O)CC[C@@H]4[C@H]3CC[C@]12C,16.6%,
c1ccc(CN2CCNCC2)cc1,-7.62% [at 178 µM],
NC(=O)c1cc([N+](=O)[O-])cc([N+](=O)[O-])c1,-4.39%,
COP(=S)(OC)Oc1cc(Cl)c(Cl)cc1Cl,-2.87%,
C#CC(O)(C=CCl)CC (centres undefined),-2.51%,
CNC(C)(C)Cc1ccccc1,-3.79%,
O=C(O)c1ccc(=O)[nH]c1,7.51%,
CC1(C)C(C=C(Cl)Cl)C1C(=O)OC(C#N)c1cccc(Oc2ccccc2)c1 (centres undefined),3.34%,

Compound,"activity change, negative = inhibition",outcome
CC(C)NC(C)C,6.47%,
COc1c2c(cc3c1OCO3)CCN(C)C2,7.63%,
O=C1c2ccccc2C(=O)c2ccccc21,1.12% [at 20.5 µM],
COc1ccc2c(c1OC)C(=O)O[C@H]2[C@@H]1c2cc3c(cc2CCN1C)OCO3,,inactive
O=c1[nH]oc2c1CCNC2,,inactive
ClCCN1CCCC1,6.69%,
C[C@H](N)C(=O)c1ccccc1,-6.86% [at 92.8 µM],
c1ccc(N2CCNCC2)cc1,10%,
[N-]=[N+]=CC(=O)OC[C@H](N)C(=O)O,-17.8%,
Nc1ccccc1,3.49%,
CC(C)(C)NCC(O)c1cc(Cl)c(N)c(C(F)(F)F)c1 (centres undefined),-4.96%,
CCC(CC)(CNC(=O)CCCO)c1cccc(OC)c1,3.89%,
COc1cccc(C(=O)CCN[C@@H](C)[C@H](O)c2ccccc2)c1,9.61%,
NCCc1ccc(O)cc1,,inactive
CCN[C@@H](C)Cc1ccccc1,-1.73% [at 92.8 µM],
CNCC(=O)c1ccc(O)c(O)c1,-8.89%,
CCN[C@@H](C)Cc1cccc(C(F)(F)F)c1,-15%,
CCOC(=O)CC(SP(=S)(OC)OC)C(=O)OCC (centres undefined),,inactive
O=c1oc2ccccc2c(O)c1Cc1c(O)c2ccccc2oc1=O,-1.85%,

# Experiment: qHTS assay to identify small molecule inhibitors of chordoma cells - UCH-1 (AID 1259355); note: % is set by controls: 0 for no effect and ±100 for the full control effect; nearly all actives have a fitted effect of over 55% in size
# Settings: UCH-1 chordoma viability, CellTiter-Glo, 48 h, combination; series mostly up to 46.1 µM; activity, negative = inhibition: at the top concentration
# Summary of the method: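 A 48hr growth-inhibition format: each drug tested at 15 concentrations together with added auranofin, camptothecin, doxorubicin, rubitecan and topotecan, with cell viability quantified as CellTiter-Glo luminescence.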
Compound,"activity, negative = inhibition",outcome
CC(=O)OCC1=C(C(=O)O)N2C(=O)[C@@H](N)[C@H]2SC1,-21% [at 20.6 µM],
C#C[C@]1(O)CC[C@H]2[C@@H]3CCC4=CC(=O)CC[C@]4(C)[C@H]3CC[C@@]21C,,inactive
C=CCN1C[C@H](C)N([C@H](c2ccc(C(=O)N(CC)CC)cc2)c2cccc(OC)c2)C[C@H]1C,-14%,
CCCCCCC(=O)CCCCCC/C=C/C[C@@H](O)[C@H](O)[C@@](N)(CO)C(=O)O,-6.05%,
Nc1ccccc1C(=O)O,-20.6%,
Clc1cccc(SC2CCNCC2)n1,-25.8%,
Nc1ccc([As](=O)(O)O)cc1,-37.9%,
NC(=O)c1cc([N+](=O)[O-])cc([N+](=O)[O-])c1,-5.22%,
CNC(C)(C)Cc1ccccc1,8.48% [at 20.6 µM],
CC(C)NC(C)C,-13.8%,
O=C1c2ccccc2C(=O)c2ccccc21,-26%,
O=c1[nH]oc2c1CCNC2,-7.29%,
CC(C)(C)NCC(O)c1cc(Cl)c(N)c(C(F)(F)F)c1 (centres undefined),-5.88%,
CCOC(=O)CC(SP(=S)(OC)OC)C(=O)OCC (centres undefined),-3.89%,
O=c1oc2ccccc2c(O)c1Cc1c(O)c2ccccc2oc1=O,-11.1% [at 20.6 µM],
